Experimental data as given in ChEMBL document CHEMBL3988442, “University of Dundee, Small-Polar-MMV Screening Library” (2021).
For some assays here: Potency and affinity values are given separately.

Tests used:
Design in all cases: scale not given: direction of the effect not stated beside the values
[1] = target: Protein translocase subunit SecA (Escherichia coli (strain K12)) (UniProt P10408); assay: Assay to Identify E. coli SecA ATPase Inhibitors; assay type: functional; conditions: 30 µM
[2] = target: T1, Ubiquitin-activating enzyme e1, putative (Leishmania donovani (strain BPK282A1)) (UniProt E9BSI1); assay: Leishmania donovani Ubiquitin Activating Enzyme (LdE1); assay type: functional; conditions: 30 µM
T1 sequence (whole entry): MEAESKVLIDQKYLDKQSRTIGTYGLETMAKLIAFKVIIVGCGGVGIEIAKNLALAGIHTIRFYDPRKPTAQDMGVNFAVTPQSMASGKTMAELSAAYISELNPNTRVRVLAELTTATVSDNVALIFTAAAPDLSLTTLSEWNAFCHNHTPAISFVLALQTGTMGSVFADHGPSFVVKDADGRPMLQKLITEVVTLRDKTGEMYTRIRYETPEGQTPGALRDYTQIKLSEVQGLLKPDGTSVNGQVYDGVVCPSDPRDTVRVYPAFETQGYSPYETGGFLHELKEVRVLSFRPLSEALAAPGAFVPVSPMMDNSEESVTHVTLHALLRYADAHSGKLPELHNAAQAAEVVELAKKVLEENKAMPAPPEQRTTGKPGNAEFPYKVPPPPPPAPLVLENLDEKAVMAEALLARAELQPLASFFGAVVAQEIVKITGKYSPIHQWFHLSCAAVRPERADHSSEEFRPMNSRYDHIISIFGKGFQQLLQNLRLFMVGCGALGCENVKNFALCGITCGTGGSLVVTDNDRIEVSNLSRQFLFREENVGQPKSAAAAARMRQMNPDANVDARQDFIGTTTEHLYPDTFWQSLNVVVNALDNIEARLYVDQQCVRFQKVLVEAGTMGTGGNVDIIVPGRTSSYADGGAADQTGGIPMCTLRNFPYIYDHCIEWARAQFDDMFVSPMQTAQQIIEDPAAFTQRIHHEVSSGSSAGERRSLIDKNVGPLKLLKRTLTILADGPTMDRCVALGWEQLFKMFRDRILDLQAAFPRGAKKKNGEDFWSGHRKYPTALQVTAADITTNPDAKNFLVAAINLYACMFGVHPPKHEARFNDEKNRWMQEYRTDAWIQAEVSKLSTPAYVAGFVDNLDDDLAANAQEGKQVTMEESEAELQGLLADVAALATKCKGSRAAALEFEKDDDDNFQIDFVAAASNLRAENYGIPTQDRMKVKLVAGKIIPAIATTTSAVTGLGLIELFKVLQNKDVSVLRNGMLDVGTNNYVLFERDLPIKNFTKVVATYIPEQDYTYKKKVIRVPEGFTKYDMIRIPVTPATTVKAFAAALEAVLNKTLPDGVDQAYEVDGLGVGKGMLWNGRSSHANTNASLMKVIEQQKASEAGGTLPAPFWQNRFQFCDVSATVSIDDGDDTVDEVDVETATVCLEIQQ

[3] = target: AMP-activated protein kinase, AMPK (Homo sapiens) (UniProt P54646+O43741+P54619+Q9UGJ0+Q9Y478+Q13131+Q9UGI9); assay: AMP-dependent Kinase enzyme assay. An in vitro enzyme assay that detects ADP turnover that is directly proportional to AMPK activity. This uses naive AMPK that is activated during the assay with MK-8722; assay type: functional; conditions: 30 µM
[4] = target: Sialic acid-binding Ig-like lectin 9 (Homo sapiens) (UniProt Q9Y336); assay: Hs-Siglec9 ALPHAscreen SOP 20170721; conditions: 10 µM
Trypanosoma cruzi = assay: Trypanosoma cruzi phosphomannomutase and mannose-1-phosphate guanylyltransferase assay; assay type: functional; conditions: 10 µM
[5] = target: T2, Arginase-2, mitochondrial (Homo sapiens) (UniProt P78540); assay: in vitro enzyme assay to detect the production of urea directly proportional to the activity of Arginase II; assay type: functional; conditions: 33.3 µM; note: in the data most compounds retested in dose-response had high values
T2 sequence (whole entry): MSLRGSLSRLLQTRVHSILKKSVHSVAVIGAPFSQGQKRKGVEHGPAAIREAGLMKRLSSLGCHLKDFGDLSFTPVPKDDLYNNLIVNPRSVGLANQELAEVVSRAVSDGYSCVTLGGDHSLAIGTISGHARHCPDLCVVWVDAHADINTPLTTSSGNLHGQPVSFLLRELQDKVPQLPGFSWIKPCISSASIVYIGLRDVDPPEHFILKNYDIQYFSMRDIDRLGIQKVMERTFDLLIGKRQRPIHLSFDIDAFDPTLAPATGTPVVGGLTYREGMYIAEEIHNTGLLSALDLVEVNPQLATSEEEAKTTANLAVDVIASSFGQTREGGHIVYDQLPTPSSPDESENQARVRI

[6] = target: T3, Proteasome subunit beta (Trypanosoma cruzi) (UniProt O96673); assay: Trypanosoma cruzi proteasome chymotrypsin-like activity (TcProtChymo) assay.; note: in the data most compounds retested in dose-response had high values; assay type: functional; conditions: 9.37 µM
T3 sequence (whole entry): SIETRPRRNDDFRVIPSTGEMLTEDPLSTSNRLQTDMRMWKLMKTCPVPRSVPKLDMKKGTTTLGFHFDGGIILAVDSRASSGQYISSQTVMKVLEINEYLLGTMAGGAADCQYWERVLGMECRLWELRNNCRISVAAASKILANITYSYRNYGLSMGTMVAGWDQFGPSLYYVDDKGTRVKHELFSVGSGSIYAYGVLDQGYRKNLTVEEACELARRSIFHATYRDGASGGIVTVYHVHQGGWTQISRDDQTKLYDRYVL

Homo sapiens = species on record: Homo sapiens; assay: To identify inhibition of the IFN signalling (Jak-Stat) pathway via expression of an eGFP reporter gene under the control of an IFN-stimulated response element (ISRE) containing MxA promoter.; assay type: functional; conditions: 30 µM
[7] = target: T4, Tyrosyl-tRNA synthetase, putative (Trypanosoma cruzi (strain CL Brener)) (UniProt Q4DSP6); assay: Trypanosoma cruzi tyrosyl tRNA synthetase (TcYRS) _High Tyrosine SOP; assay type: functional; conditions: 30 µM; note: in the data most compounds retested in dose-response had high values
T4 sequence (whole entry): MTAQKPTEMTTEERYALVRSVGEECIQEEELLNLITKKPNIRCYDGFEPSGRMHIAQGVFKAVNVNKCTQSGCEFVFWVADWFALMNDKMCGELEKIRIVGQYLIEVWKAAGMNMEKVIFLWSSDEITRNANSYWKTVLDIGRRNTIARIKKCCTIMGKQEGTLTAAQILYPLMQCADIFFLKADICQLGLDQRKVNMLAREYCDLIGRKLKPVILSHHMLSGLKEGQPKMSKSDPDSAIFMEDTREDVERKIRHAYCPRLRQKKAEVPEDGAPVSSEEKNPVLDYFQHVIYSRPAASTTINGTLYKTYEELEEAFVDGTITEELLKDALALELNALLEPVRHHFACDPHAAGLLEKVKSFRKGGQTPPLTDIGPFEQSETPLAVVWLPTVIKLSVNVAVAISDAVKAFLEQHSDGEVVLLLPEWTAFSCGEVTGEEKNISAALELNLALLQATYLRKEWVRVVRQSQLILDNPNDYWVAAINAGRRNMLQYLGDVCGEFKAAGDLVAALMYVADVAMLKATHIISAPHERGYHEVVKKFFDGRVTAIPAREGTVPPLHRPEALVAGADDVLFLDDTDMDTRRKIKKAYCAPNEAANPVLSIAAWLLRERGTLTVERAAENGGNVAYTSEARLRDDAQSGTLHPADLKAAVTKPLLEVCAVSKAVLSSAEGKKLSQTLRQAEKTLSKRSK

[8] = target: T4, Tyrosyl-tRNA synthetase, putative (Trypanosoma cruzi (strain CL Brener)); assay: Trypanosoma cruzi tyrosyl tRNA synthetase (TcYRS) SOP; assay type: functional; conditions: 30 µM
[9] = target: Chromo domain-containing protein 1 (Saccharomyces cerevisiae (strain ATCC 204508 / S288c) (Baker's yeast)) (UniProt P32657); assay: ScCHD-1 Enzyme Inhibition Assay; assay type: functional; conditions: 30 µM; note: in the data most compounds retested in dose-response had high values
Chain of Chromo domain-containing protein 1 (Saccharomyces cerevisiae (strain ATCC 204508 / S288c) (Baker's yeast)) (P32657 whole entry, the tested form may be a part): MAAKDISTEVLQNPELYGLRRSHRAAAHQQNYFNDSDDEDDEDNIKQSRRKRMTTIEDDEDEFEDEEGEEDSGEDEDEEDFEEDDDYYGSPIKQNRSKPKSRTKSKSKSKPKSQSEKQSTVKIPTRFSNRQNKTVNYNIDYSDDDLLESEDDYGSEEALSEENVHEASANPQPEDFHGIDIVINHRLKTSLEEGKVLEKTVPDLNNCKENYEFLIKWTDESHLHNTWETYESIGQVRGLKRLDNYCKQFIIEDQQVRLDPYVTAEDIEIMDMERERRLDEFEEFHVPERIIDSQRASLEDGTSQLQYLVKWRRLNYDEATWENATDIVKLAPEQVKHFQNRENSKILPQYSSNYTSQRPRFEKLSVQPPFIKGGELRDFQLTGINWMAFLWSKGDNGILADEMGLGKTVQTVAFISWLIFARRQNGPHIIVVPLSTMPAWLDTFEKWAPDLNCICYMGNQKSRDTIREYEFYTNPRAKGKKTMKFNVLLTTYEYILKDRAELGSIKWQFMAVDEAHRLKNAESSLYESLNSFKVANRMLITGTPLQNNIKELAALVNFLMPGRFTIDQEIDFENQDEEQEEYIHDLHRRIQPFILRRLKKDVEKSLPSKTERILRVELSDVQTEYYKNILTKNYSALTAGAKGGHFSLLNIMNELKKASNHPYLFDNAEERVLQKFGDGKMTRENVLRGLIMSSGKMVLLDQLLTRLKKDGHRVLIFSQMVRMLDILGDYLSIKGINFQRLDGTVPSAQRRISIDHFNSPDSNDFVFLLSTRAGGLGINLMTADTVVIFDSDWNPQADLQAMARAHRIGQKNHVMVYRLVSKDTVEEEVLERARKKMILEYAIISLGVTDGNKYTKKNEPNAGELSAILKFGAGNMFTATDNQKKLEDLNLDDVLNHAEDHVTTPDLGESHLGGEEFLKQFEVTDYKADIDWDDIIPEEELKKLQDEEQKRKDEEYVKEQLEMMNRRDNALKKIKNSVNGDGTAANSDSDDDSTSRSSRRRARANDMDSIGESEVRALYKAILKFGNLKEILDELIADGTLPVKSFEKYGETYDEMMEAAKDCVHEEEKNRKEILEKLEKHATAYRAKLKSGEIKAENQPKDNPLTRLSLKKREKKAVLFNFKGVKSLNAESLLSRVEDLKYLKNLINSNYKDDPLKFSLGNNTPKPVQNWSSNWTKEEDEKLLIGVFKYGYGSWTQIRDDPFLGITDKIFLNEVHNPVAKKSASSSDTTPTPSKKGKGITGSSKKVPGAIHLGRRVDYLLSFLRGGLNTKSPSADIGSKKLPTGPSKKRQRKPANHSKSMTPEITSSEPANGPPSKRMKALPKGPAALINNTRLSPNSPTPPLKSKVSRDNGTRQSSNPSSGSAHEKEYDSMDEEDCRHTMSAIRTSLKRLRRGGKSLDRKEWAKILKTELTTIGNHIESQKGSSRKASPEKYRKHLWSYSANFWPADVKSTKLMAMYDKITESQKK

Chain of Protein translocase subunit SecA (Escherichia coli (strain K12)) (P10408 whole entry): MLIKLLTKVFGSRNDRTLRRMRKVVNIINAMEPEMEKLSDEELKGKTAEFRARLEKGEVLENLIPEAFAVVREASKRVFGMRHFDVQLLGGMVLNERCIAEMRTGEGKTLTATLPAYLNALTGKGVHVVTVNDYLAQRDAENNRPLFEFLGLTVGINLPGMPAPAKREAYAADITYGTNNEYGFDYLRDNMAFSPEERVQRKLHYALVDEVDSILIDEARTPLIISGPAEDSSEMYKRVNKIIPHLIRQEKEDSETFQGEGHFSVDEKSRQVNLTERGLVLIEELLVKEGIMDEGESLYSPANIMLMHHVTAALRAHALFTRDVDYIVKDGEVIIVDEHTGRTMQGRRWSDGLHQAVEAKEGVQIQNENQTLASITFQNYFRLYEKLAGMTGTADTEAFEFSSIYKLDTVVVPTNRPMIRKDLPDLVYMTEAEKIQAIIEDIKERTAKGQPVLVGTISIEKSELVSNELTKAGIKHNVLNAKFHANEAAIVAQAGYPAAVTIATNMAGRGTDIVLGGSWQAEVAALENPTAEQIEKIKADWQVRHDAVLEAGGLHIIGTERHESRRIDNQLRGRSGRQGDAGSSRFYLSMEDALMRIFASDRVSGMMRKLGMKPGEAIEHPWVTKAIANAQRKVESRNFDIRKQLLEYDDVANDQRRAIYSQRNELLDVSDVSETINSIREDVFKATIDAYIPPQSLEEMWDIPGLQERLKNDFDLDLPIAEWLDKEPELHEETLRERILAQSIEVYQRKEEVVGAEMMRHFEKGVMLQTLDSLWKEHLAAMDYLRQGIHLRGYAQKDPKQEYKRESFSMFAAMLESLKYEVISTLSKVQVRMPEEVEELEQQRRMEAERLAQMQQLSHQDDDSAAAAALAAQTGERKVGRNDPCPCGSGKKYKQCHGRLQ
Chain of Sialic acid-binding Ig-like lectin 9 (Homo sapiens) (Q9Y336 whole entry): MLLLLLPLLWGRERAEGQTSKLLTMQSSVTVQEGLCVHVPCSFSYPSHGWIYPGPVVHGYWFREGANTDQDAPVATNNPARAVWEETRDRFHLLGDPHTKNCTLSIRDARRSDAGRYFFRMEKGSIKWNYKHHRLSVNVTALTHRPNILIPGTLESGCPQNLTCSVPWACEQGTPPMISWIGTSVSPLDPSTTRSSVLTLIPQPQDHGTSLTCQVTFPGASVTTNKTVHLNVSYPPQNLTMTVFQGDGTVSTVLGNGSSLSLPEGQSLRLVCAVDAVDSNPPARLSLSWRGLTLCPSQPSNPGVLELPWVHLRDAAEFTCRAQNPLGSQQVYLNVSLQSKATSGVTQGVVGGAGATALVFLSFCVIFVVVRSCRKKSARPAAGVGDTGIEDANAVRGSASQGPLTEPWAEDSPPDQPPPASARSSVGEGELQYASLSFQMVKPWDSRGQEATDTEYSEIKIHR

Compound	Percent Effect [1]	Percent Effect [2]	Percent Effect [3]	Percent Effect [4]	Percent Effect (Trypanosoma cruzi)	Percent Effect [5]	Percent Effect [6]	Percent Effect (Homo sapiens)	Percent Effect [7]	Percent Effect [8]	Percent Effect [9]
COc1ccc(CN(C)CC2(O)CCN(C(=O)c3cccn3C)C2)cc1 (configuration not stated)	-9.44%	-1.35%	5.12%	2.88%	-1.78%	-7.19%	-1.87%	11.8%	-2.15%	-3.9%	-10.2%
CC(O)CN1CCN(Cc2cccc(C(=O)N(C)C)c2)CC1 (configuration not stated)	-4.84%	-141%	-53.4%	5.64%	1.02%	-3.51%	-4.31%	5.72%	5.94%	3.66%	9.61%
CCCc1cc(NC2CCc3ncnn3C2)n2ncnc2n1 (configuration not stated)	-4.43%	5.48%	7.3%	-5.57%	-2.74%	-0.455%	10.1%	17.2%	2.15%	7.5%	-3.04%
CC(=O)N1CCCN(c2nccc(-c3cn(C)nc3C)n2)CC1	-5.23%	5.33%	-0.173%	25.5%	0.682%	0%	9.24%	-1.59%	0.546%	8.64%	-7.43%
O=C1NCCCCC1Sc1nnc(-c2cccnc2)n1C1CC1 (configuration not stated)	-2.96%	2.74%	5.81%	0.732%	-2.55%	0%	9.23%	-4.55%	7.53%	12.5%	-6.68%
Cc1n[nH]c(C)c1C1CCCN1C(=O)NCC(=O)NC(C)(C)C (configuration not stated)	-4.22%	0%	26.9%	3.62%	-6.86%	2.27%	3.9%	0.328%	1.07%	2.5%	-0.359%
Cc1ccc(CNC(=O)CN2CCN(CC(O)C3CC3)CC2)cc1 (configuration not stated)	-0.763%	18.2%	-0.209%	-0.425%	1.87%	1.94%	11.3%	15.5%	9.52%	16.7%	89.9%
CC(NC(=O)NCCN1CCCCCC1=O)c1nncn1C (configuration not stated)	-5.58%	13.5%	-10.1%	13.4%	4.92%	-3.51%	-2.69%	11.3%	7.92%	15.8%	-6.06%
Cn1c2c(ccc1=O)CC(NS(C)(=O)=O)CC2 (configuration not stated)	-7.68%	5.33%	5.05%	-7.17%	-1.97%	-0.233%	-1.15%	20.7%	2.13%	-3.85%	-1.57%
O=C(CN1CCOC(Cn2cccn2)C1)NCCc1ccc(F)cc1 (configuration not stated)	-2.6%	2.7%	-6.61%	-1.28%	-3.25%	-0.554%	7.18%	5.31%	-0.99%	1.22%	13.8%
CC(C)c1nccn1-c1cccc(C2CCN(C)CC2)n1	-4.43%	9.46%	4.91%	-4.03%	4.54%	-5.8%	14.2%	0.127%	1.07%	6.49%	-24.6%
O=C(CN(Cc1ccccc1)CC1CCOCC1)NC(=O)NC1CC1	-9.18%	0%	0.0982%	-1.54%	-4.96%	-4.39%	3%	-3.5%	1.04%	-3.7%	1.29%
CC(C)Oc1ncccc1CNC(=O)N1CCC1c1ccccc1 (configuration not stated)	-7.94%	13.2%	-8.45%	2.16%	11.3%	-0.766%	9.69%	23.3%	7.35%	17.1%	-12%
CN(C)C(=O)N1CCOCC2(CCN(c3ccccn3)C2)C1 (configuration not stated)	-1.92%	-2.7%	-1.14%	-5.57%	-2.64%	2.23%	9.19%	-4.16%	1.07%	1.24%	-3.16%
CC(C)Nc1nc(N2CCCC2)nc2c1CN(C(C)C)CC2	1.43%	-2.67%	-5.03%	21.2%	4.63%	-29.6%	14.7%	-15.2%	5.21%	-2.5%	-5.55%
Cc1cc(C(=O)N[C@@H]2CCNC[C@H]2O)ccc1Cl	-1.58%	5.41%	1.58%	10.1%	6.56%	-1.91%	11.4%	-9.87%	6.88%	4.88%	-2.88%
O=c1oc(-c2cccs2)nn1CC(O)c1ccccc1 (configuration not stated)	-3.18%	8%	-5.55%	2.71%	0.292%	-27.6%	5.58%	7.94%	10.4%	16.1%	-4.32%
O=C(N[C@@H]1CN(c2ncccn2)C[C@@H]2CCCO[C@@H]21)c1cnccn1	-0.31%	8%	1.89%	11.3%	-1.74%	-48.6%	7.18%	10.6%	-7.29%	20%	-6.1%
Cc1nc(CN2C(=O)CC[C@H]3[C@@H]2CCN3C(=O)c2ccsc2)cs1	2.29%	10.8%	2.71%	-8.13%	4.2%	-1.59%	28%	-19.9%	5.41%	15.4%	-0.758%
O=c1nc(CNc2ccccc2)[nH]n1Cc1ccccc1	-3.5%	7.89%	10.7%	0.216%	-4.58%	-1.18%	19.5%	3.25%	9.57%	13%	-4.75%
O=C(Cn1ccc2ccccc21)NCc1ccc(C(=O)O)cc1	-5.35%	2.63%	10.1%	1.77%	-1.85%	0%	15.8%	-18.3%	-1.06%	10.4%	-0.974%
CC(C#N)CSc1ccccc1NCC(=O)NCc1ccccc1 (configuration not stated)	-3.57%	-8.22%	11.4%	8.76%	5.49%	14.1%	11.7%	19.4%	-2.15%	-5%	-1.42%
